Source: PubChem BioAssay AID2615 (Southern Research Specialized Biocontainment Screening …, 2010)
Active and inactive are the calls of the source. The rule behind the calls is not given here.

Assay: antiviral efficacy and BSC cell toxicity – BSC cells, SV40 T antigen inhibitor project, confirmation (AID 2615)
Conditions: outcome: CPE inhibition; viability: CPE inhibition, viability, at 100 µM, stronger effect = lower value

Row | Compound | outcome | viability
1 | Nc1nc2ccc(C(=O)N3CCOCC3)cc2s1 | inactive | 101%
2 | Cc1ccc2c(c1)C1C=CCC1C(C(=O)O)N2 (configuration not stated) | inactive | 41.3%
3 | Nc1nc2ccc(S(=O)(=O)N3CCCCC3)cc2s1 | inactive | 0.95%
4 | Cc1cc(C)c2c(=O)n(CC(=O)Nc3cccc(Cl)c3C)sc2n1 | inactive | 2.65%
5 | ClC(Cl)(c1nnnn1-c1ccccc1)c1nnnn1-c1ccccc1 |  | 0.34%
6 | COc1ccc(-n2nnnc2C(Cl)(Cl)c2nnnn2-c2ccc(OC)cc2)cc1 | inactive | 6.3%
7 | Nc1nc2ccc(C(=O)N3CCCCC3)cc2s1 | inactive | 103%
8 | CCN(CC)C(=O)c1ccc2nc(N)sc2c1 | inactive | 87.6%
9 | ClC(Cl)(c1nnnn1-c1ccc(Br)cc1)c1nnnn1-c1ccc(Br)cc1 | inactive | -0.31%
